We go through 9 compounds from PubChem BioAssay (NCI).

About 83,000 compounds went through this panel and 20% of them were active in at least one assay; those are over-represented in the sample as a whole.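 The endpoint reported here, percent growth, reads 100 for growth as untreated, 0 for no net growth and -100 for all cells dead.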 A number with no mark means an inactive call. Activity calls are given as the source filed them. The calls were made as follows: active = growth percent below 10; inactive = the rest.

Experiment in all cases: NCI-60 one-dose screen, 48 h (100 = growth as untreated, 0 = no growth, -100 = all killed)
Holding throughout (settings): 10 µM unless noted

The test system of experiment [1] is RPMI-8226 leukemia.
The subject of experiment [2] is OVCAR-8 ovarian.
Experiment [3] deals with OVCAR-5 ovarian.
Experiment [4] concerns OVCAR-4 ovarian.
The test system of experiment [5] is SK-OV-3 ovarian.
Experiment [6] relates to IGROV1 ovarian.
Experiment [7] deals with OVCAR-3 ovarian.
For experiment [8], the system named is HS 578T breast.
Experiment [9] concerns NCI/ADR-RES ovarian.
Experiment [10] concerns T-47D breast.
Experiment [11] deals with BT-549 breast.
The test system of experiment [12] is MDA-MB-435 melanoma.
Experiment [13] has as its system SW-620 colon.
The test system of experiment [14] is HCT-116 colon.
Experiment [15] relates to HCC-2998 colon.
Experiment [16] deals with KM12 colon.
The subject of experiment [17] is MCF7 breast.

For `O=C(/C=C/c1ccc(O)c(O)c1)N1CCN(c2ccc(Cl)cc2)CC1`, the growth in experiment [1] was 42%; in experiment [2], 61.6%; in experiment [3], 95.3%; in [4], 51.4%; in experiment [5], 80.7%; in [6], 14.9%. The growth is 60.3% in experiment [7]; 80.2% in [8]; 58.7% in experiment [9]; 49.2% in experiment [10]; 56.9% in experiment [11]; 67.9% in experiment [12]. In addition, the growth is 64% in experiment [13], 55.7% in [14], 82.9% in experiment [15] and 73.5% in experiment [16].
With `CCCc1nn(C)c2c(=O)[nH]c(-c3cc(S(=O)(=O)N4CCN(C)CC4)ccc3OCC)nc12`, the growth in experiment [1] is 101%; in [2], 109%; in [3], 95.6%; in [4] it was 111%; in [5], 100%; in [6], 112%. Besides, the growth in experiment [7] was 111%; in experiment [8], 104%; in experiment [9], 90.2%; in experiment [10], 98.4%; in experiment [11] it was 94.5%; in experiment [12] it was 100%. For the same compound, the growth in experiment [13] is 115%; in [14], 98.8%; in [16], 103%.
With `N#Cc1cnc2cc(OC[C@H](O)CO)c(NC(=O)CC3CSSC3)cc2c1Nc1ccc(OCc2cccc(F)c2)c(Cl)c1`, the growth in experiment [1] was -68.9% (active); in experiment [2], -54.6% (active); in experiment [3], -47.8% (active); in [4], -62.9% (active); in [5], -87.5% (active); in [6], -41.8% (active). In addition, the growth in experiment [7] is -89.2% (active); in experiment [8], -44.7% (active); in experiment [9] it was 87.8%; in experiment [10] it was -61.1% (active); in [11], -62.2% (active); in experiment [12] it was -82.7% (active). In addition, the growth in [13] is -70.8% (active); in experiment [14], -42.8% (active); in experiment [15], -81.9% (active); in [16], -81.8% (active).
For `COc1ccc(C2=NN(C(C)=O)C(c3cc(OC)c(OC)c(OC)c3)C2)cc1` (stereo not drawn), the growth in experiment [1] is 93.9%; in [2], 108%; in [3] it was 111%; in [4], 112%; in experiment [5] it was 108%; in [6], 92.8%. Moreover, the growth in experiment [7] was 88.6%; in experiment [8], 244%; in experiment [9] it was 83%; in experiment [10] it was 92.1%; in [12], 34.1%; in [13], 98%. The growth was 89.8% in [17], 103% in experiment [14], 94.9% in [15] and 60.5% in [16].
On to `N=c1ccn2c(n1)O[C@@H]1[C@@H](O)[C@H](CO)O[C@@H]12`, for which the growth is 94.4% in experiment [1]; 25.7% in [2]; 81% in experiment [3]; 76.7% in [4]; 61.7% in [5]; 71.4% in [6]. The growth in [7] was 87.5%; in experiment [8], 99%; in experiment [9], 41.6%; in experiment [10], 92.7%; in experiment [11] it was 83.5%; in experiment [12], 57.1%. The growth in [13] is 66.5%; in experiment [14], 37.4%; in experiment [15], 50.2%; in experiment [16], 77.4%.
As to `O=C1NCN(CCO)CN1`, the growth in experiment [1] was 85.6%; in experiment [2], 99.9%; in [3], 101%; in experiment [4] it was 98.5%; in [5], 95.4%; in experiment [6] it was 115%. The growth in experiment [7] was 107%; in experiment [8], 96.7%; in [9], 102%; in experiment [10] it was 89.9%; in experiment [11], 75.9%; in experiment [12] it was 97.1%. Besides, the growth was 102% in [13], 106% in [14], 100% in experiment [15] and 108% in experiment [16].
For the compound `O=C(Nc1ccc(Cl)cc1)Nc1ccc(Oc2nncc3ccccc23)cc1`, the growth in experiment [1] was -0.0795% (active); in experiment [2], 19.4%; in [3] it was -16% (active); in experiment [4] it was -20.8% (active); in experiment [5], 56.7%; in experiment [6] it was 8.16% (active). Further, the growth was -62.8% (active) in [7]; 37.5% in experiment [8]; 37.6% in experiment [9]; 10.2% in experiment [10]; -10.3% (active) in experiment [11]; -33.3% (active) in experiment [12]. For the same compound, the growth in experiment [13] is -30.1% (active); in experiment [14], -56.9% (active); in [15], -42.2% (active); in [16], -32.3% (active).
For the compound `CCCCCCOc1ccc(/C=N/NC(N)=S)cc1`, the growth was 7.2% (active) in [1]; 70.6% in [2]; 84.5% in experiment [3]; 26.5% in [4]; 90.6% in experiment [5]; 13.9% in experiment [6]. The growth in [7] is 28.5%; in experiment [8], 61.8%; in experiment [9], 58.5%; in experiment [10] it was 24%; in experiment [11], -5% (active); in experiment [13], 23.3%. The growth in [17] is 56.6%; in [14] it was 33.6%; in experiment [15], 72.1%; in experiment [16] it was 48.9%.
For the compound `O=C1CC(C(F)(F)F)=NN1C(=O)c1nn(-c2ccc(Cl)cc2)cc1O`, the growth was 71.6% in experiment [1]; 71.9% in experiment [2]; 87.6% in experiment [3]; 79% in experiment [4]; 75.4% in [5]; 88.7% in [6]. In addition, the growth is 65.7% in experiment [7]; 106% in experiment [8]; 72.4% in [9]; 84.8% in experiment [10]; 95.3% in experiment [12]; 97.1% in [13]. Besides, the growth in [17] was 102%; in experiment [14] it was 74.1%; in experiment [15] it was 89.7%; in experiment [16] it was 79.9%.
